High-throughput results: PubChem, National Center for Advancing Translational Sciences (NCATS)
Hits are enriched below; roughly 2.5% of the tested compounds scored in any of these assays.
Lassa entry inh: Lassa virus entry inhibition | 300,000 tested, 1.2% active | Potency, µM (titrated, usually from 37.9 µM), for the others: at the highest dose activity change, negative = inhibition, actives largely listed as inhibitors | Lassa virus pseudotype entry inhibition, cell reporter; calls by dose curve; tested in HEK293 cells; further: nearly all actives have a fitted effect of over 50% in size
VACV mCherry inh: inhibitors of vaccinia virus infection (mCherry reporter signal). Potency, µM (titrated, usually from 36.5 µM), for the others: at the top dose activity change, negative = inhibition, actives largely listed as inhibitors. AID 720579. Vaccinia virus mCherry reporter infection, fluorescence. 310,000 tested, 0.63% active; calls by dose curve; tested in A549 cells; further: nearly all actives have a fitted effect of over 35% in size
Vaccinia Venus: inhibitors of vaccinia virus (Venus reporter). Vaccinia virus Venus reporter expression, fluorescence. 330,000 tested, 0.46% active. Potency, µM (series often up to 36.5 µM), inactives show top-dose activity change, negative = inhibition, actives largely listed as inhibitors; calls by dose curve; tested in A549 cells; further: nearly all actives have a fitted effect of over 30% in size
MARV entry inh: blocks Marburg virus binding to or entry into cells | Marburg virus pseudotyped entry inhibition, cell reporter | Potency, µM (highest dose often 37.8 µM), for the others: at the highest dose activity change, negative = inhibition, hits mostly inhibitors | 300,000 tested, 1.8% active; calls by dose curve; tested in HEK293 cells
* hit, by the source's call; i = inactive; ? = inconclusive; . = not tested or not shown; ! = not active in a repeat; [ ] = remark or other dose. On the % scale 0 is the no-effect control and ±100 the full control effect; potency means the concentration at half of the fitted maximal effect.

SMILES	Lassa entry inh	VACV mCherry inh	Vaccinia Venus	MARV entry inh
O=C(O)C(C(=O)/C=C/c1ccco1)=C1SCCS1	2.5%	.	-14.7%	3.2%
Cc1ncc(CO)c(/C=N/N=C/c2ccccc2O)c1O	?	i	-10.4%	27.9%
CN(C)c1ccc(/C=C/c2ccnc3ccccc23)cc1Br	.	-9.5%	-18.2%	.
O=C(CCl)NCCNC(=O)c1cc(OCC(F)(F)F)ccc1OCC(F)(F)F	-4.1%	2µM*	2µM*	?
CCN(Cc1ccccc1)S(=O)(=O)c1cc(C(=O)NC(C)C2CC3CCC2C3)ccc1OC (stereo not given)	3.16µM*	-3.2%	?	?
Cc1nc([N+](=O)[O-])c(Br)n1CC(=O)c1ccccc1	-27.0%	.	2.24µM*	?
Cc1cnc(C(=O)Nc2cccc3cccnc23)cn1	1.64µM*	?	?	?
Cc1cccc(OCCC(=O)NO)c1	.	-11.6%	-3.5%	.
O=C(N/N=C/c1cn(-c2cccs2)nc1-c1ccccc1)c1ccccc1Br	-12.9%	i	?	-28.5%
CCN(CC(O)Cn1c2ccccc2c2ccccc21)S(=O)(=O)c1ccc(F)cc1 (stereo not given)	-3.1%	.	.	?
CC(=O)Nc1ccc2c(c1)OCCO2	3.7%	.	-12.4%	6.1%
CCN1C(=NCCCOC(C)C)N[C@@H](CCc2ccccc2)[C@H](C(=O)OC)[C@H]1C	.	.	.	2.8%[14.2 µM]
Cc1ccccc1-n1c(C)cc(/C=C(\C#N)C(=O)NCC2CCCO2)c1C (stereo not given)	14.6µM*	-13.9%	-9.6%	-39.6%
N#CC(C#N)=C(Nc1ccc(F)cc1)SCc1cccc(F)c1	12.6µM*	?	?	7.08µM*
Cc1cccc(-n2ncc3c(N4CCOCC4)ncnc32)c1	1.64µM*	-3.4%	-22.7%	3.66µM*
COC(=O)N/N=C/c1ccc(OS(=O)(=O)c2ccc(C)cc2)c(OC)c1	7.94µM*	-15.1%	-7.4%	6.2%[46.1 µM]
C=C(C)C(=O)Nc1ccc2c(c1)OCCOCCOCCO2	-5.0%[46.1 µM]	i	-17.2%	11.2µM*
CCOc1ccc(S(=O)(=O)NC(C)(C)C)cc1-c1nc2c(C(C)(C)C)nn(C)c2c(=O)[nH]1	20.6µM*	?	?	?
CCN(CC)C1CCN(C(=O)c2cnn(-c3nccc(-c4ccco4)n3)c2C(C)C)C1 (stereo not given)	.	-10.6%	-3.6%	.
COc1cc(OC)cc(C(=O)NCC2Cc3cccc(-c4nc(C)cnc4C)c3O2)c1 (stereo not given)	.	-11.6%	8.4%	.
C[C@@H]1CC[C@H]2C(=O)O[C@@H](COc3ccc(C(C)(C)C)cc3)CN2[C@H]1c1ccc(Br)cc1	-26.4%[14.3 µM]	.	.	?
O=C(O[C@H]1[C@H](Cc2ccccc2)NS(=O)(=O)[C@H]2CC3C=C[C@]12O3)c1ccc(Br)cc1	.	-2.8%	-21.7%	.
FC(F)(F)c1cnc(N2CCN(C(=S)NCc3ccccc3)CC2)c(Cl)c1	?	-11.6%	-1.2%	12.6µM*
COc1ccc(Sc2nc(-c3ccccn3)ncc2OC)cc1	20.6µM*	?	?	16.4µM*
C[C@@H]1CN(Cc2ccc3c(c2)CN(Cc2cccc4c2OCO4)CCO3)C[C@H](C)O1	.	-13.5%	-0.2%	.
SMILES	Lassa entry inh	VACV mCherry inh	Vaccinia Venus	MARV entry inh
Cc1ccc(S(=O)(=O)Cn2nnnc2C(c2ccccc2)N2CCN(c3ncccn3)CC2)cc1 (stereo not given)	2.2%	.	.	-12.2%
Cc1cnc(C)c(-c2cccc3c2OC(CNC(=O)/C=C/c2ccncc2)C3)n1 (stereo not given)	.	-11.9%	1.2%	.
CCOc1ccc(CNC(=O)c2cc3oc4ccccc4c3n2C)cc1	?	10µM*!	7.3%	3.98µM*
COc1ccc(C2c3ccc4ccccc4c3Oc3ncn(CCCN(C)C)c(=N)c32)cc1 (stereo not given)	?	?	?	1.78µM*
N#Cc1ccccc1Cn1cc(/C=C/[N+](=O)[O-])c2ccccc21	23.1µM*	?	?	?
CCN(Cc1ccncc1)Cc1ccc2c(c1)CN(C(=O)c1ccccc1-n1cccn1)CCO2	.	-6.1%	-0.3%	.
COc1ccc(-c2nn(-c3ccccc3)cc2C(=O)NCC(c2cccs2)N2CCOCC2)cc1 (stereo not given)	-16.0%	-14.0%	-17.5%	?
Cc1ccc2c(CC(=O)N3CCOc4ccc(CN5C[C@@H](C)O[C@@H](C)C5)cc4C3)cc(=O)oc2c1	.	-5.8%	-11.0%	.
O=c1cc(-c2c(F)c(F)c(F)c(F)c2F)oc2ccccc12	?	-25.1%	-21.5%	18.3µM*
COc1ccc(CCC(=O)NNC(=O)Nc2ccc(C(C)=O)cc2)cc1	0.708µM*	-7.0%	-9.5%	6.0%
COc1ccc(/C=C\C(=O)O[C@@H]2C(O)C(O[C@@H]3OC(C)[C@H](O[C@@H]4OCC(O[C@H]5O[C@H](CO)[C@@H](O)C(O)C5O)C(O)C4O)C(O)C3O)[C@H](OC(=O)[C@]34CCC(C)(C)C[C@@H]3C3=CCC5[C@@]6(C)CC(O)C(O[C@@H]7OC(CO)C(O)[C@H](O)[C@H]7O)[C@@](C)(C(=O)O)C6CC[C@@]5(C)[C@]3(CO)CC4)O[C@H]2C)cc1 (stereo not given in full)	.	?	11.2µM*	.
CCOC(=O)/C=C1\CN(Cc2ccc(OC)cc2)S(=O)(=O)c2ccc(C(F)(F)F)cc21	.	i	-8.6%	.
Cc1ccc(-c2n[nH]c(=S)n2/N=C/c2ccc(C)s2)cc1	1.26µM*	.	-12.5%	-10.1%
CC1(C)CC2CC(C)(CN2S(=O)(=O)c2ccc(C(=O)Nc3cccc(S(=O)(=O)N4CCOCC4)c3)cc2)C1 (stereo not given)	?	.	.	5.17µM*
